From PubChem BioAssay
BoNT A protease: BoNT/A light chain protease inhibitors, primary screen, biochemical, flow cytometry, MLPCN library. actives 0.17% (n = 360,000). multiplex microsphere protease substrate cleavage. Botulinum neurotoxin type A light chain protease (Clostridium botulinum A str. ATCC 3502). inhibition, % at 10 µM. AID 588499, 2011
Bead autofluor: compound fluorescence in toxin protease inhibitor counterscreen; AID 624483; compound autofluorescence counterscreen, microsphere flow cytometry; hits give high values; actives 3.1% (n = 360,000); fluorescence intensity (test concentration not listed); in the data active = fluorescence intensity above about 16000; inconclusive = no clear call, values can overlap the other calls
MazF activator: activators of E. coli MazEF toxin-antitoxin RNase, primary screen, biochemical, fluorescence, uHTS. Endoribonuclease toxin MazF (Escherichia coli (strain K12)), P0AE70. actives 0.32% (n = 350,000). FAM/BHQ RNA-DNA oligo cleavage fluorescence, 5 h. activation, % at 20 µM; in the data active = activation above about 50%
Target sequence (P0AE70 whole entry, looked up): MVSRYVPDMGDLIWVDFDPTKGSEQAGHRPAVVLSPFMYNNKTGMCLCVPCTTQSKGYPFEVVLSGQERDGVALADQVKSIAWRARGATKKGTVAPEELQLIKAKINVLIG
Anthrax LF inh2: Bacillus anthracis LF protease inhibitors, primary screen, biochemical, multiplex microsphere, MLPCN library; Lethal factor (Bacillus anthracis), P15917; multiplex microsphere protease cleavage assay; inhibition, % at 10 µM; actives 0.12% (n = 360,000)
BoNT F protease: BoNT/F light chain protease inhibitors, primary screen, biochemical, flow cytometry, MLPCN library; AID 588497, 2011; inhibition, % at 10 µM; Multiplex microsphere protease cleavage assay; Botulinum neurotoxin type F light chain protease (Clostridium botulinum); actives 0.22% (n = 360,000); in the data active = inhibition above about 35%, passing the limit was not always enough; inconclusive = no clear call, values can overlap the other calls
PfHsp40 yeast: rescue of yeast from PfHsp40 toxicity, primary screen, S. cerevisiae, ATP luminescence; S. cerevisiae expressing PfHsp40, growth rescue; growth rescue, % at 12.5 µM; actives 0.68% (n = 340,000); in the data active = growth rescue above about 28%, passing the limit was not always enough; inconclusive = no clear call, values can overlap the other calls;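 note: yeast W303a lacking pdr1 and pdr3 grown in galactose medium; growth measured after three days at 30 °C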
A number is an active result; i = inactive; ? = inconclusive; nt = no result shown. In the library only some 4.3% were active in any assay of this set; here they are far more common. Cut-off read from the data, not from the text of the source, unless noted: active = inhibition above about 30%; inconclusive = no clear call, values can overlap the other calls; inactive = below that.

SMILES | BoNT A protease | Bead autofluor | MazF activator | Anthrax LF inh2 | BoNT F protease | PfHsp40 yeast
CSc1ccc(C(=S)N2CCN(C(c3ccccc3)c3ccccc3)CC2)cc1 | i | 25174 | i | i | i | i
N#Cc1ccc(-c2nc3ccccc3c(=O)n2O)cc1 | i | i | i | i | i | i
O=C(Nc1ccc(Cl)cc1)N[C@@H]1c2c(ccc3ccccc23)OC[C@@H]1CO | i | 23698 | i | i | i | i
O=S1(=O)CC(N2CCCCC2)CN1Cc1cn(Cc2cccc(Cl)c2)nn1 (stereo unspecified) | i | i | nt | i | i | nt
Cc1onc(-c2ccccc2Cl)c1C(=O)N1CC(C)OC(C)C1 (stereo unspecified) | ? | 23411 | i | i | i | i
CC(=O)Nc1ccc(NC(=O)COC(=O)c2ccc([N+](=O)[O-])o2)cc1 | i | i | i | i | i | i
CCCCNc1c(-c2ccc(-c3ccc(OC)cc3)c(OC)c2)nc2ccccn12 | i | i | i | i | i | 251
Cc1ccc(-n2c(Cc3cccn3C)nnc2SCC(=O)Nc2ccc3c(c2)OCO3)cc1 | i | 24086 | i | i | i | i
CCCCC(=O)NC(=S)Nc1ccccc1C(=O)Nc1ccccc1 | ? | 17346 | i | i | i | i
O=C(Nc1nncs1)c1cccc(S(=O)(=O)N2CCCC2)c1 | i | i | i | i | i | i
CC(=O)CSc1nnc(-c2cnccn2)n1-c1ccccc1 | i | i | i | i | i | i
O=C1CC(=C2c3ccccc3-c3ccccc32)C(=O)N1CCN1CCN(c2ccccc2)CC1 | i | 19425 | i | i | i | i
COc1ccc(NC(=O)c2nc[nH]c2C(=O)N[C@@H](CC(C)C)C(=O)OC(C)(C)C)cc1 | i | i | i | i | i | 27
Cc1ccc(CNc2ncccc2-c2nc3cc(Cl)ccc3o2)cc1 | i | 22598 | i | i | i | i
COc1ccc(-c2ocnc2C(=O)NCc2nn(-c3ccccc3)nc2C)cc1 | i | i | i | i | ? | i
O=C(NC(Cc1ccccc1)C(=O)N1CCN(S(=O)(=O)c2ccccc2)CC1)c1ccccc1 (stereo unspecified) | i | i | i | i | i | i
CCOC(=O)c1c(NC(=O)CSc2nc3ccccc3o2)sc(C)c1C | ? | 19163 | i | i | i | i
O=C(Nc1ccc(-c2n[nH]c(=S)o2)cc1)c1ccccc1Br | i | i | i | i | ? | i
CC1CCCC(C)N1C(=O)c1ccc2c(c1)S(=O)(=O)c1ccccc1C2=O (stereo unspecified) | i | i | i | i | i | 69.8
CCc1noc(C)c1C(=O)NNC(=O)COc1cc(C)ccc1C | i | i | i | i | i | i
COc1ccc(CCNC(=O)C(=O)NCc2ccc(C(C)C)cc2)cc1OC | ? | 24221 | i | i | i | i
CCCCNCc1cc(Br)c(OCC(=O)N2CCOCC2)c(OC)c1 | i | 16518 | i | i | i | i
O=c1c2cc(N3CCOCC3)ccc2[nH]c(=S)n1CCN1CCCC1 | i | i | i | i | i | i
Cc1ccc(NC(=S)NN(C)c2cc(C)nc(C)n2)cc1 | i | i | i | i | i | i
CCOC(=O)C(=O)Nc1ccccc1C(=O)NC(C)C | i | 22964 | i | i | i | i
SMILES | BoNT A protease | Bead autofluor | MazF activator | Anthrax LF inh2 | BoNT F protease | PfHsp40 yeast
NC(=O)NC(c1ccccc1)c1ccccc1 | i | i | i | i | i | i
Cc1ccc2[nH]c(=O)c(C3C(C#N)=C(N)Oc4c3ccc3cccnc43)cc2c1 (stereo unspecified) | i | ? | i | i | i | 84
CC(Nn1cnnc1)c1cc(Cl)ccc1O (stereo unspecified) | i | i | i | i | i | i
N#C/C(=C(/O)c1ccc(C(=O)c2ccccc2)cc1)c1nc2ccccc2[nH]1 | i | i | i | i | i | i
CCOC(=O)CSc1nc2ccc(NC(=O)CSc3nnnn3Cc3ccccc3)cc2s1 | i | 20885 | i | i | i | i
COc1ccc(-c2nc(CS(=O)CC(=O)NCc3ccc4c(c3)OCO4)c(C)o2)cc1OC (stereo unspecified) | i | i | i | i | i | i
O=C(Nc1ccc(S(=O)(=O)Nc2ccccn2)cc1)c1cccc([N+](=O)[O-])c1 | i | i | i | i | i | i
